D2 ag-1 – activates the human D2 dopamine receptor; AID 485358; activation, % at 2 µM; HEK293 T-REx D2 cells, calcium flux agonist mode; P14416; 340,000 compounds, 0.53% hits;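 active means activation over 3 SD above normal in the single-dose calcium agonist read, cut at about 30% in these data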
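Agonism scored from kinetic calcium signal (1 read/sec, 180 s) following compound pin transfer, after a 10 s baseline. Cells: HEK293 Trex line expressing inducible D2 receptor coupled to calcium, dye-loaded after overnight culture at 30 C.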
D2 PAM-1 – human D2 receptor positive allosteric modulation; P14416; DiscoveRx D2 beta-arrestin cells, luminescence, 90 min; 100% = 57 uM dopamine signal; potentiation, % (test concentration not listed); 360,000 compounds, 0.23% hits; AID 624464; in the data active means potentiation above about 50%; inconclusive means mostly about 30% to 49%
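PathHunter D2 cells, attached overnight at 37 deg C, received compound in DMSO plus dopamine at EC20 (50 nM final) for 90 min at 37 deg C. Beta-arrestin recruitment was read as luminescence after 1 h with detection reagent at ambient temperature.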
D2 antagonist – D2 dopamine receptor (human) antagonism; P14416; HEK293 TREx D2 cells, calcium flux, dopamine EC80; inhibition, % at 10 µM; 340,000 compounds, 2% hits; AID 485344; in the data active means inhibition above about 30%; inactive means below that, where a call was filed
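HEK293 T-REx D2 cells, tet-induced, calcium dye no-wash. Cpd pintool add, 180 s kinetic, then EC80 DA, 180 s kinetic. Ca flux read.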
Anesthetic bind – candidate novel general anesthetic via apoferritin binding; 350,000 compounds, 0.074% hits; apoferritin/1-aminoanthracene competitive binding, fluorescence; Potency, µM (top dose mostly 77.5 µM), most hits filed as inhibitors; further: nearly all actives have a fitted effect of over 20% in size
Target sequence (P02791 2-175 limits assumed): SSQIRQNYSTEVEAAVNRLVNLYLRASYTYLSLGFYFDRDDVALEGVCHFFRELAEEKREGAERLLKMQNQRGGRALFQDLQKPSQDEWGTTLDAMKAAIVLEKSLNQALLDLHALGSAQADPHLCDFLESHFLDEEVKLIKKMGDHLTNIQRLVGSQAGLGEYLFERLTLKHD
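10 uM apoferritin + 50% sat. 1-AMA, PBS; cpd 10 min RT; Ex380/Em535 endpoint; normalized to free probe vs complex; 4-param Hill fit; propofol titration as pos. ctrl.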
D2 PAM-2 – positive allosteric modulators of human D2 dopamine receptor | P14416 | HEK293 T-REx D2, calcium flux, EC20 dopamine potentiation | potentiation, % at 10 µM | 340,000 compounds, 0.34% hits | AID 485347;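 active means potentiation over 3 SD above the plate norm, cut at about 30% in these data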
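Potentiation of an EC20 dopamine calcium response measured kinetically over 180 s, after a preceding 180 s compound-only read flagging agonists. Cells: inducible Hek293 Trex D2 line, 4000/well, cultured overnight at 30 C before dye loading.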
D2 ag-2 – agonists of human D2 dopamine receptor (beta-arrestin); DiscoveRx PathHunter D2 beta-arrestin, luminescence, 90 min; 100% = 57 uM dopamine signal; activation, % (test concentration not listed); 360,000 compounds, 0.084% hits; in the data active means activation above about 40%; inconclusive means between about 15% and that limit
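DiscoveRx PathHunter D2 beta-arrestin cells (2,100/well) attached overnight, then compound-stimulated 90 min at 37 C in HBSS/10 mM HEPES/0.1% Tween-20 buffer; beta-galactosidase complementation read by luminescence after 1 h at ambient temperature. Dopamine 57 uM final (EC100) as control.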
D3 arrestin ag – confirmation of human D3 dopamine receptor agonists, beta-arrestin; DiscoveRx D3 beta-arrestin cells, luminescence, 90 min; 2,300 compounds, 4% hits; Potency, µM (top dose mostly 76.9 µM), actives largely listed as activators; shares compounds with D2 ag-1; further: nearly all actives have a fitted effect of over 70% in size
Target sequence (P35462 whole entry, looked up): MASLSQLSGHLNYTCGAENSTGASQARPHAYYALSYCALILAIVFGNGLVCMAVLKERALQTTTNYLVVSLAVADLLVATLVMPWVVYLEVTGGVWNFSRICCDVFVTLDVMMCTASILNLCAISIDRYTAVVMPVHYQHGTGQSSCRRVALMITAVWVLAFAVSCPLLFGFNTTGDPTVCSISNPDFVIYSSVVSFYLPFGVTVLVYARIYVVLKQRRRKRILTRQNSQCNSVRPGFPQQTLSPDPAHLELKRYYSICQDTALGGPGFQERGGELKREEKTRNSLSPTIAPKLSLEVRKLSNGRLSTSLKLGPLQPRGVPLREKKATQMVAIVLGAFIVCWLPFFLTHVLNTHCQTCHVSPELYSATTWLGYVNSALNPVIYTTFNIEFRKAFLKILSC
D2 ag-3 – activates human D2 dopamine receptor in D3 counterscreen | shares compounds with D2 ag-1 | DiscoveRx PathHunter D2 beta-arrestin, luminescence, 90 min; response scale: percent relative to full dopamine signal | Potency, µM (series often up to 76.9 µM), most hits filed as activators | 2,300 compounds, 5.9% hits | AID 720507; further: nearly all actives have a fitted effect of over 70% in size
Large screens that a line does not name were inactive (follow-up assays come after a bar, where shown). Hits are enriched below; roughly 2.5% of the tested compounds scored in any of these assays. Unless noted, the call rests on the fitted dose curve; in most records, active means well fitted curve in the direction sought with a large enough effect; inconclusive means small, poorly fitted or top-dose-only effect, or another doubt; inactive means no such curve, though single readings can be large; an effect the other way counts as inactive or inconclusive.

C/C(=C\c1ccccc1)CN1CCN(c2ccccc2F)CC1	D2 antagonist 66.9 | D3 arrestin ag inactive | D2 ag-3 inactive
COc1ccc(C2c3c(-c4ccccc4)n[nH]c3C(=O)N2c2ccc(C(=O)O)cc2)cc1 (stereo unspecified)	D2 antagonist 39.0 | D3 arrestin ag inactive | D2 ag-3 inactive
COc1cc2nc(NCc3ccccc3Cl)n3nc(-c4cccnc4)nc3c2cc1OC	none (no result: D2 PAM-1, D2 antagonist, D2 ag-2)
N#C/C(=C\c1ccccc1)C(=O)Nc1ccccn1	none
CC(C)(CO)NCc1c(OCc2ccc(Cl)cc2)ccc2ccccc12	none
O=C(NC1CCCCCCC1)C1CCC(CNc2c(N3CCCC3)c(=O)c2=O)CC1 (stereo unspecified)	none
CC(=O)c1ccc(OCC(O)CN2CCN(c3ccc(F)cc3)CC2)cc1 (stereo unspecified)	D2 ag-1 83 | D3 arrestin ag inactive | D2 ag-3 inactive
CC(=O)Nc1ccc(NC(=O)Nc2cccc(Cl)c2)cc1	none
Cc1cc(-c2ccc(C)c(S(=O)(=O)NCCCN3CCN(c4ccccc4F)CC3)c2)on1	D2 ag-1 70.5, D2 antagonist 76.0 | D3 arrestin ag inconclusive | D2 ag-3 inconclusive
CCCNS(=O)(=O)c1ccc(CCC(=O)N2CCC(C)CC2)cc1	none
CCc1nnc(NC(=O)c2ccc(-c3ccc(Cl)cc3)o2)s1	none
CCCN(CCC)CCCNS(=O)(=O)c1cc(Br)cc2c1N(C(C)=O)CC2	D2 ag-1 59 | D3 arrestin ag inactive | D2 ag-3 inactive
COc1ccc(-n2c(Cc3cccn3C)nnc2SCC(=O)N2CCCC2)cc1	D2 ag-1 59.2 | D3 arrestin ag inactive | D2 ag-3 inactive
COc1ccc(OC)c(NC(=O)CCN2CCN(c3ccccc3)CC2)c1	D2 ag-1 87, D2 antagonist 80, D2 ag-2 inconclusive | D3 arrestin ag inconclusive | D2 ag-3 inconclusive
O=C(CSc1nc2ncc(Br)cc2[nH]1)c1cccc([N+](=O)[O-])c1	none
CCN(CC)CCNC(=O)C1CCCN(c2nnc(C)c3c(C)n(-c4ccc(Cl)cc4)nc23)C1 (stereo unspecified)	none (no result: D2 PAM-1, D2 antagonist, D2 ag-2)
COc1ccc(-c2cc(C(=O)Nc3ccccc3SC)no2)cc1	none (no result: D2 ag-1, D2 antagonist, D2 PAM-2)
OC(COc1ccc(CNCc2cccnc2)cc1)CN1CCc2ccccc2C1 (stereo unspecified)	D2 ag-1 54, D2 antagonist 49 | D3 arrestin ag inactive | D2 ag-3 inactive
CN(CCOc1ccccc1)Cc1ccccc1	none (no result: D2 ag-1, D2 antagonist, Anesthetic bind, D2 PAM-2)
O=C(CSc1nnc(-c2ccncc2)n1-c1ccc(Cl)cc1)N1CCOCC1	none
O=C(C1CCCN(S(=O)(=O)c2cccc3cccnc23)C1)N1CCN(c2ccccc2F)CC1 (stereo unspecified)	D2 antagonist 37 | D3 arrestin ag inactive | D2 ag-3 inconclusive
COc1ccc(-c2[nH]ncc2CN2CCN(Cc3cccs3)CC2)cc1F	none
COc1ccc(CN2C(=O)C(C)N(C(=O)c3c(F)cccc3F)c3ccccc32)cc1 (stereo unspecified)	none | D3 arrestin ag inactive | D2 ag-3 inactive
CC1=C(C(N)=O)C(c2ccc(Cl)cc2)NC(=O)N1 (stereo unspecified)	none
O=S(=O)(NCC(c1cccnc1)N1CCN(c2ccccc2)CC1)c1cccs1 (stereo unspecified)	none | D3 arrestin ag inactive | D2 ag-3 inactive
O=S(=O)(c1ccc(OCC(O)CN2CCC(Cc3ccccc3)CC2)cc1)N1CCOCC1 (stereo unspecified)	D2 ag-1 63 | D3 arrestin ag inactive | D2 ag-3 inactive
CN(C)c1ccc(/C=N/N(CCO)C2=NS(=O)(=O)c3ccccc32)cc1	none | D3 arrestin ag inactive | D2 ag-3 inactive
Cc1ccc(CN=C2NC(=O)C(CC(=O)NCCc3ccccc3)S2)cc1 (stereo unspecified)	none (no result: D2 ag-1, D2 PAM-1, D2 antagonist, D2 PAM-2, D2 ag-2)
CCCn1c(C2CCCN2c2nc(-c3cccc(Br)c3)cs2)nc2cc(Cl)c(Cl)cc21 (stereo unspecified)	D2 ag-1 40.2 | D3 arrestin ag inactive | D2 ag-3 inactive
COc1cccc(NC(=O)CSC2=NN3CCCC(=O)N=C3S2)c1	none (no result: D2 ag-1, D2 antagonist)
COCC(=O)Nc1ncc(S(=O)(=O)c2ccc([N+](=O)[O-])cc2)s1	D2 PAM-1 inconclusive, D2 ag-2 inconclusive
CCOC1=C2CN(S(=O)(=O)c3ccc(C)cc3)[C@H](c3ccccc3)C[C@@H]2N(S(=O)(=O)c2ccccc2)[C@H](c2ccccc2)C1	none (no result: D2 ag-1, D2 antagonist, Anesthetic bind, D2 PAM-2)
CC(=O)OCC1=C[C@@H]2OC(=O)C3=CO[C@@H](O[C@@H]4O[C@H](CO)[C@@H](O)[C@H](O)[C@H]4O)[C@H]1[C@@H]32	none (no result: Anesthetic bind) | D3 arrestin ag inactive | D2 ag-3 inactive
Cc1cc(=O)oc2cc(OCC(O)CN3CCN(c4ccccc4)CC3)ccc12 (stereo unspecified)	D2 ag-1 90, D2 antagonist 72, Anesthetic bind inconclusive, D2 ag-2 52 | D3 arrestin ag inactive | D2 ag-3 inconclusive
CC(=O)Nc1ccc(OCC(O)CN2CCN(c3ccc(Cl)cc3)CC2)cc1 (stereo unspecified)	D2 antagonist 40 | D3 arrestin ag inactive | D2 ag-3 inactive
CCCOc1ccc(C(=O)NNC(=S)NC(=O)c2ccco2)cc1	D2 ag-1 33.9 | D3 arrestin ag inactive | D2 ag-3 inactive
CCCCOC(=O)c1ccc(NC(=O)c2cnc3n(c2=O)CCS3)cc1	none | D3 arrestin ag inactive | D2 ag-3 inactive
CCC(=O)Nc1ccc(C(=O)NNC(=O)c2ccc(C)cc2)cc1	none
Cc1c(Cl)cccc1NC(=O)CSC(C)c1nc2ccccc2c(=O)[nH]1 (stereo unspecified)	none | D3 arrestin ag inactive | D2 ag-3 inactive
S=C(Nc1ccccc1)N1CCN(c2ccccn2)CC1	D2 ag-1 45 | D3 arrestin ag inactive | D2 ag-3 inactive
NC(=O)c1c(NC(=O)c2c(F)cccc2F)sc2c1CCN(Cc1ccccc1)C2	none
CCCCC(=O)Nc1ccccc1C(=O)OCc1cc(=O)n2nc(C3CCCCC3)sc2n1	none (no result: D2 PAM-1, D2 antagonist, D2 ag-2)
O=C(COc1ccccc1)NC1CCN(Cc2ccccc2)CC1	none
CCc1nnc(NC(=O)c2ccc(-c3ccc(C(C)=O)cc3)o2)s1	none (no result: Anesthetic bind) | D3 arrestin ag inactive | D2 ag-3 inactive
Cc1cc(C(=O)N/N=C/C=C/c2ccccc2[N+](=O)[O-])c(C)o1	none
O=C(NCCN1CCN(c2ccccc2)CC1)C1CCCN(S(=O)(=O)c2cnc[nH]2)C1 (stereo unspecified)	D2 ag-1 74, D2 PAM-1 74, D2 antagonist 76, D2 ag-2 inconclusive | D3 arrestin ag inconclusive | D2 ag-3 inconclusive
O=C(Cn1c(C(F)(F)F)nc2ccccc21)c1ccc(F)cc1	none

Screening results: PubChem, National Center for Advancing Translational Sciences (NCATS)
